Assay results: paper PMC5515408, “Sequence-specific DNA binding by MYC/MAX to low-affinity non-E-box motifs”
The full ranking holds about 4,500 sequences; the median of “log2 normalized fluorescence” is about -0.34, and the highest 2% start at about 3.3. The full list was thinned out, with the highest values kept by preference.

These sequences were tested against MAX:MAX (p21) (human, UniProt P61244-2 1-151) (assay: protein-binding microarray (anti-MAX antibody); PBM: 15 mM Tris-HCl pH 7.5, 100 mM KCl, 0.075% NP40, 7.5 mM beta-mercaptoethanol, 375 ng/ul BSA, 8 ng/ul poly(dA-dT):(dA-dT), 550 ng complex, 60 min, room tempe; high values mean tight binding). Details: protein: recombinant; tags: 6xHis; chain copies: 2; label: 3' end of printed strand (linker) attached to glass slide; dsDNA, one strand shown.
MAX:MAX (p21), sequence (P61244 other isoform, or with tags, fused parts or gaps): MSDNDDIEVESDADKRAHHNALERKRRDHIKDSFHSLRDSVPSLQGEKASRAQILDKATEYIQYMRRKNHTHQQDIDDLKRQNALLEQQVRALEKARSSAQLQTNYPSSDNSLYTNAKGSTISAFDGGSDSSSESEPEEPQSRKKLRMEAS
How it was run: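 For each of ~5000 unique double-stranded 12-nt sequences, spotted in triplicate on a custom Agilent glass array, binding of His-tagged human MYC:MAX or MAX:MAX dimers is reported as log2 normalized fluorescence. The dimers (550 ng, E. coli-expressed) were incubated for 60 min at room temperature in Tris-KCl buffer, pH 7.5, with NP40, BSA and poly(dA-dT) competitor. Detection used anti-MAX and secondary antibodies with a 543 nm scan.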
“CCGGCTGACACGTGTACTTAATAGCTAAGATTACTATATCGACG” was tested, and the binding signal was 3.15 log2 normalized fluorescence.
“CCGGCTATCACGTGGTATTAATAGCTAAGATTACTATATCGACG” was tested, and the binding signal was 3.15 log2 normalized fluorescence.
In the case of “CCGGCAACCACGTGGTATTAATAGCTAAGATTACTATATCGACG”, the binding signal was 3.15 log2 normalized fluorescence.
In the case of “CCGGCTGGCACGTGGTATTAATAGCTAAGATTACTATATCGACG”, the binding signal was 3.26 log2 normalized fluorescence.
For “CCGGCTGACGTGTGGTTTTAATAGCTAAGATTACTATATCGACG”, the binding signal was 1.65 log2 normalized fluorescence.
In the case of “CCGGCTGACACGTGATATTAATAGCTAAGATTACTATATCGACG”, the binding signal was 3.05 log2 normalized fluorescence.
For “CCGGCTAACACGCGGTATTAATAGCTAAGATTACTATATCGACG”, the binding signal was 3.35 log2 normalized fluorescence.
In the case of “CCGGCTGAAGAGAGGTATTAATAGCTAAGATTACTATATCGACG”, the binding signal was -0.631 log2 normalized fluorescence.
“CCGGCTGACTCGCTGTATTAATAGCTAAGATTACTATATCGACG” was tested, and the binding signal was 0.114 log2 normalized fluorescence.
For “CCGGCTGACCGGTAGTATTAATAGCTAAGATTACTATATCGACG”, the binding signal was -0.573 log2 normalized fluorescence.
“CCGGCAGACACGAGGTATTAATAGCTAAGATTACTATATCGACG” was tested, and the binding signal was 3.44 log2 normalized fluorescence.
With “CCGGCTGATGCCCTGTATTAATAGCTAAGATTACTATATCGACG” the binding signal was -0.309 log2 normalized fluorescence.
For “CCGGCTGACACGTGCGGTTAATAGCTAAGATTACTATATCGACG”, the binding signal was 3.31 log2 normalized fluorescence.
With “CCGGCAGAAACGTGTTATTAATAGCTAAGATTACTATATCGACG” the binding signal was 2.96 log2 normalized fluorescence.
In the case of “CCGGCTGAGTGGATGTATTAATAGCTAAGATTACTATATCGACG”, the binding signal was 0.0423 log2 normalized fluorescence.
In the case of “CCGGCTTAAACGTGTTATTAATAGCTAAGATTACTATATCGACG”, the binding signal was 2.7 log2 normalized fluorescence.
For “CCGGCTGACACGTTGTTTTAATAGCTAAGATTACTATATCGACG”, the binding signal was 3.22 log2 normalized fluorescence.
For “CCGGCTGACACGTGGCGTTAATAGCTAAGATTACTATATCGACG”, the binding signal was 3.2 log2 normalized fluorescence.
“CCGGCTGAGCATCTGTATTAATAGCTAAGATTACTATATCGACG” was tested, and the binding signal was 0.186 log2 normalized fluorescence.
In the case of “CCGGCTAACACGTGGTATTAATAGCTAAGATTACTATATCGACG”, the binding signal was 3.45 log2 normalized fluorescence.
“CCGGCTTGCACTTGGTATTAATAGCTAAGATTACTATATCGACG” was tested, and the binding signal was 0.423 log2 normalized fluorescence.
For “CCGGCGTCCACGTGGTATTAATAGCTAAGATTACTATATCGACG”, the binding signal was 3.64 log2 normalized fluorescence.
For “CCGGCTGACGTACAGTATTAATAGCTAAGATTACTATATCGACG”, the binding signal was -0.0346 log2 normalized fluorescence.
With “CCGGCTGACACGTGTCGTTAATAGCTAAGATTACTATATCGACG” the binding signal was 3.18 log2 normalized fluorescence.
In the case of “CCGGCTGGCGCATGGTATTAATAGCTAAGATTACTATATCGACG”, the binding signal was 3.17 log2 normalized fluorescence.
With “CCGGCGGACGCGTGGTATTAATAGCTAAGATTACTATATCGACG” the binding signal was 3.14 log2 normalized fluorescence.
In the case of “CCGGCTGGCACGAGGTTTTAATAGCTAAGATTACTATATCGACG”, the binding signal was 3.28 log2 normalized fluorescence.
With “CCGGCTGAGGACTTGTATTAATAGCTAAGATTACTATATCGACG” the binding signal was -0.44 log2 normalized fluorescence.
In the case of “CCGGCTGATCGTGTGTATTAATAGCTAAGATTACTATATCGACG”, the binding signal was 1.12 log2 normalized fluorescence.
In the case of “CCGGCTGATCCTACGTATTAATAGCTAAGATTACTATATCGACG”, the binding signal was -0.737 log2 normalized fluorescence.
For “CCGGCTCGCACGTGGTATTAATAGCTAAGATTACTATATCGACG”, the binding signal was 3.41 log2 normalized fluorescence.
For “CCGGCTGATACGCCGTATTAATAGCTAAGATTACTATATCGACG”, the binding signal was -0.497 log2 normalized fluorescence.
In the case of “CCGGCTGACAACTTGTATTAATAGCTAAGATTACTATATCGACG”, the binding signal was -0.311 log2 normalized fluorescence.
With “CCGGCTGAGGGGGAGTATTAATAGCTAAGATTACTATATCGACG” the binding signal was 1.48 log2 normalized fluorescence.
In the case of “CCGGCTGACGCGTGGTTTTAATAGCTAAGATTACTATATCGACG”, the binding signal was 3.21 log2 normalized fluorescence.
For “CCGGCTGAGGACATGTATTAATAGCTAAGATTACTATATCGACG”, the binding signal was 0.549 log2 normalized fluorescence.
For “CCGGCTAACACGTGGTTTTAATAGCTAAGATTACTATATCGACG”, the binding signal was 3.27 log2 normalized fluorescence.
In the case of “CCGGCTACTACGTGGTATTAATAGCTAAGATTACTATATCGACG”, the binding signal was 1.83 log2 normalized fluorescence.
“CCGGCTGAGGCGGCGTATTAATAGCTAAGATTACTATATCGACG” was tested, and the binding signal was -0.641 log2 normalized fluorescence.
For “CCGGCTGACCTGATGTATTAATAGCTAAGATTACTATATCGACG”, the binding signal was 0.381 log2 normalized fluorescence.
In the case of “CCGGCATACACGTGGTATTAATAGCTAAGATTACTATATCGACG”, the binding signal was 3.25 log2 normalized fluorescence.
“CCGGCTGAAACTTGGTATTAATAGCTAAGATTACTATATCGACG” was tested, and the binding signal was -0.705 log2 normalized fluorescence.
In the case of “CCGGCTTTCACGTGGTATTAATAGCTAAGATTACTATATCGACG”, the binding signal was 3.41 log2 normalized fluorescence.
For “CCGGCTCACACGTTTTATTAATAGCTAAGATTACTATATCGACG”, the binding signal was 3.25 log2 normalized fluorescence.
For “CCGGCTGACCCATGGTTTTAATAGCTAAGATTACTATATCGACG”, the binding signal was 2 log2 normalized fluorescence.
With “CCGGCTGACATAGCGTATTAATAGCTAAGATTACTATATCGACG” the binding signal was -0.366 log2 normalized fluorescence.
With “CCGGCTGACACGTGTTGTTAATAGCTAAGATTACTATATCGACG” the binding signal was 3.32 log2 normalized fluorescence.
In the case of “CCGGCTTACACATGCTATTAATAGCTAAGATTACTATATCGACG”, the binding signal was 3.23 log2 normalized fluorescence.
“CCGGCTCACACGCGGTTTTAATAGCTAAGATTACTATATCGACG” was tested, and the binding signal was 3.17 log2 normalized fluorescence.
For “CCGGCTGACACGTGCAATTAATAGCTAAGATTACTATATCGACG”, the binding signal was 3.47 log2 normalized fluorescence.
With “CCGGCTCTCACGTGGTATTAATAGCTAAGATTACTATATCGACG” the binding signal was 3.5 log2 normalized fluorescence.
For “CCGGCTGACGGGCGGTATTAATAGCTAAGATTACTATATCGACG”, the binding signal was -0.202 log2 normalized fluorescence.
For “CCGGCTGCCACGCGGAATTAATAGCTAAGATTACTATATCGACG”, the binding signal was 3.15 log2 normalized fluorescence.
For “CCGGCTGACACGGCTTATTAATAGCTAAGATTACTATATCGACG”, the binding signal was 0.66 log2 normalized fluorescence.
With “CCGGCTGACACGTAGCATTAATAGCTAAGATTACTATATCGACG” the binding signal was 1.7 log2 normalized fluorescence.
